Data: PubChem BioAssay (EPA / NIEHS)
Calls of active or inactive are those of the source. Rule for the calls: active = hit-call score of the fitted dose curve at least 0.9, where 1 is the maximum; inactive = score below 0.9.

Experiments:
[1] = ATG_ISRE_CIS: Attagene CIS-FACTORIAL HepG2 Assay for human Interferon Regulatory Factor 1 (IRF1) binding to an Interferon-Stimulated Response Element (ISRE) (AID 2282948); details: HepG2 ISRE cis-reporter (Attagene), mRNA transcription readout; actives raise or lower the signal
In short: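 Transiently transfected HepG2 cells carrying cis-element reporter units, dosed 24 hours. Reporter mRNA quantified by RT-PCR, fluorescent primer extension, HpaI digestion and capillary electrophoresis. Bidirectional fitting relative to DMSO.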

[2] = ATG_M_32_CIS: Attagene CIS-FACTORIAL HepG2 Assay for M32 Transcription Factor (Internal Marker) (AID 2282949); details: HepG2 Attagene cis-factorial M32 reporter, mRNA; actives raise or lower the signal;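 note: background control marker of the multiplexed CIS panel rather than a real target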
In short: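 HepG2 cells transiently transfected with multiplexed cis-regulated reporter units, dosed 24 h. Reporter mRNA quantified by RT-PCR, 6-FAM labelling, HpaI digestion and capillary electrophoresis; bidirectional fit vs DMSO.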

[3] = ATG_M_06_CIS: Attagene CIS-FACTORIAL HepG2 Assay for M06 Transcription Factor (Internal Marker) (AID 2282950); details: HepG2 Attagene CIS-FACTORIAL M06 internal marker reporter; actives raise or lower the signal
In short: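 Measured 24 h post-dosing in transiently transfected HepG2 cells, this internal-marker endpoint reports reporter mRNA via RT-PCR with fluorescent primer extension and capillary electrophoresis. DMSO served as negative control and baseline for bidirectional fitting.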

[4] = target: Hypoxia-inducible factor 1-alpha (Homo sapiens) (UniProt Q16665); experiment: ATG_HIF1a_CIS: Attagene CIS-FACTORIAL HepG2 Assay for human Hypoxia Inducible Factor 1 (HIF1A) (AID 2282951); details: HepG2 Attagene cis-factorial HIF1a reporter transcription; actives raise or lower the signal
In short: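 Activity is fitted in both directions relative to DMSO. Reporter transcripts are read by RT-PCR, fluorescent primer extension and capillary electrophoresis after 24 h chemical treatment. The cells are HepG2 carrying transiently transfected cis-element-driven reporter units responding to endogenous factors.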

[5] = target: Hepatocyte nuclear factor 6 (Homo sapiens) (UniProt Q9UBC0); experiment: ATG_HNF6_CIS: Attagene CIS-FACTORIAL HepG2 Assay for human Hepatocyte Nuclear Factor 6 (HNF6) (AID 2282952); details: HepG2 Attagene cis-factorial HNF6 reporter transcription; actives raise or lower the signal
In short: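 Transiently transfected HepG2 cells expressing cis-regulated reporter transcription units were exposed to chemical for 24 h in a 24-well format. Reporter transcript abundance was determined by fluorescence capillary electrophoresis.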

[6] = target: Heat shock factor protein 1 (Homo sapiens) (UniProt Q00613); experiment: ATG_HSE_CIS: Attagene CIS-FACTORIAL HepG2 Assay for human Heat Shock Transcription Factor 1 (HSE) (AID 2282953); details: HepG2 HSE cis-reporter, Attagene RNA transcription; actives raise or lower the signal
In short: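 Reporter mRNA induction in HepG2 is measured 24 h after dosing, using transiently transfected multiplexed cis-regulated reporter units. Signal comes from capillary electrophoresis of labelled RT-PCR products, with DMSO as negative control.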

[7] = ATG_MRE_CIS: Attagene CIS-FACTORIAL HepG2 Assay for human Metal Responsive Element (MRE) (AID 2282954); details: HepG2 MRE cis-reporter transcription, Attagene multiplex; actives raise or lower the signal
In short: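 Transient MRTU transfection of HepG2 (FuGene 6); 24 h dosing; total RNA → oligo(dT) RT, PCR, 6-FAM primer extension, HpaI cut, CE. Bidirectional fit vs DMSO.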

[8] = ATG_PBREM_CIS: Attagene CIS-FACTORIAL HepG2 Assay for human Phenobarbital-responsive Enhancer Module (PBREM) (AID 2282955); details: HepG2 PBREM cis-reporter, Attagene multiplexed transcription; actives raise or lower the signal
In short: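 Endogenous transcription factor activity was read from reporter transcripts in transiently transfected human HepG2 liver cells after 24 h dosing. RT-PCR products were fluorescently labelled, HpaI-cut and sized by capillary electrophoresis; activity fitted bidirectionally against DMSO baseline.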

[9] = target: Paired box protein Pax-6 (Homo sapiens) (UniProt P26367); experiment: ATG_Pax6_CIS: Attagene CIS-FACTORIAL HepG2 Assay for human Paired Box 6 (PAX6) (AID 2282956); details: HepG2 CIS-FACTORIAL PAX6 reporter transcription, RNA readout; actives raise or lower the signal
In short: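 HepG2 cells transiently transfected with cis-promoter-driven multiplexed reporter units sensing endogenous transcription factor activity; 24 h chemical exposure. Reporter mRNA quantified by RT-PCR, 6-FAM labelling, HpaI digestion and capillary electrophoresis; bidirectional fit versus DMSO baseline.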

[10] = ATG_PXRE_CIS: Attagene CIS-FACTORIAL HepG2 Assay for human Pregnane X Receptor Element (PXRE) (AID 2282957); details: HepG2 Attagene CIS-FACTORIAL PXRE reporter, mRNA; actives raise or lower the signal
In short: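 Cis-element reporter mRNA in human hepatoma HepG2 cells is measured 24 h post-dosing by RT-PCR, primer-extension labeling and capillary electrophoresis; gain or loss of signal is fitted relative to DMSO.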

[11] = ATG_RORE_CIS: Attagene CIS-FACTORIAL HepG2 Assay for human RAR-related Orphan Receptor Element (RORE) (AID 2282959); details: HepG2 Attagene cis-factorial RORE reporter, mRNA; actives raise or lower the signal
In short: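 RORE reporter transcripts reflecting endogenous factor activity were read after 24 h compound exposure of transfected HepG2 cells, using reverse transcription, PCR, fluorescent labelling and capillary electrophoresis sizing. Gain or loss fitted against DMSO.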

[12] = ATG_Sox_CIS: Attagene CIS-FACTORIAL HepG2 Assay for human SRY-box transcription factor (SOX) (AID 2282960); details: HepG2 Attagene cis-factorial SOX reporter, mRNA; actives raise or lower the signal
In short: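 Reporter transcripts, measured by RT-PCR and capillary electrophoresis of labelled fragments, report endogenous SOX transcription factor activity. Transiently transfected human HepG2 cells receive chemical for 24 h; changes in either direction are fitted relative to DMSO.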

[13] = target: Transcription factor Sp1 (Homo sapiens) (UniProt P08047); experiment: ATG_Sp1_CIS: Attagene CIS-FACTORIAL HepG2 Assay for human Specificity Protein 1 (Sp1) (AID 2282961); details: HepG2 Sp1 cis-reporter transcription, actives raise or lower the signal
In short: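 Read-out is reporter transcript level, measured by RT-PCR and fluorescent capillary electrophoresis after 24 h chemical treatment. System: transiently transfected HepG2 cells reporting endogenous transcription factor activity; gain or loss fitted against DMSO baseline.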

[14] = ATG_SREBP_CIS: Attagene CIS-FACTORIAL HepG2 Assay for human Sterol Regulatory Element Binding (SREBP) (AID 2282962); details: HepG2 Attagene cis-factorial SREBP reporter, mRNA; actives raise or lower the signal
In short: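 HepG2 cells transiently transfected with multiplexed cis-promoter reporter units sensing endogenous transcription factors; reporter mRNA measured 24 h after dosing by RT-PCR, 6-FAM labeling, HpaI digestion and capillary electrophoresis. Bidirectional fit versus DMSO.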

[15] = target: Signal transducer and activator of transcription 3 (Homo sapiens) (UniProt P40763); experiment: ATG_STAT3_CIS: Attagene CIS-FACTORIAL HepG2 Assay for human Signal Transducer and Activator of Transcription 3 (STAT3) (AID 2282963); details: HepG2, Attagene cis-factorial STAT3 reporter transcription; actives raise or lower the signal
In short: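 Endogenous STAT3-responsive cis-element activity was read in transiently transfected HepG2 cells after 24 h treatment. Reporter transcripts were quantified via RT-PCR and capillary electrophoresis, with DMSO as negative control and bidirectional curve fitting.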

[16] = ATG_TA_CIS: Attagene CIS-FACTORIAL HepG2 Assay for human TA Basal Promoter (AID 2282964); details: HepG2 Attagene CIS-factorial TA basal promoter reporter; actives raise or lower the signal
In short: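 Cis-factorial format in HepG2: reporters report endogenous factors, not chimeric Gal4 fusions. After 24 h treatment, reporter transcripts were measured by RT-PCR-capillary electrophoresis fluorescence, analysed bidirectionally versus DMSO.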

[17] = ATG_TCF_b_cat_CIS: Attagene CIS-FACTORIAL HepG2 Assay for human T-Cell-Factor with beta-catenin (TCF/b-cat) (AID 2282965); details: HepG2 TCF/beta-catenin cis-reporter transcription, actives raise or lower the signal
In short: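 Measured: reporter mRNA in HepG2 transiently transfected with cis-promoter reporter units, 24 h after chemical addition. Fitting was bidirectional, DMSO as negative control.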

[18] = ATG_TAL_CIS: Attagene CIS-FACTORIAL HepG2 Assay for human TAL Basal Promoter (AID 2282966); details: HepG2 Attagene cis-factorial TAL promoter reporter; actives raise or lower the signal;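 note: background control endpoint measuring basal TAL promoter reporter mRNA not a specific factor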
In short: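 In this cell-based multiplex, HepG2 liver cells bearing cis-promoter reporter constructs are dosed for 24 hours. Total RNA is reverse-transcribed and amplified, labelled fragments are sized by capillary electrophoresis, and signal changes are fitted bidirectionally versus DMSO.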

[19] = ATG_TGFb_CIS: Attagene CIS-FACTORIAL HepG2 Assay for human Transforming Growth Factor (TGF) (AID 2282967); details: HepG2 Attagene CIS TGFb reporter, mRNA transcription; actives raise or lower the signal
In short: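 Multiplexed cis-reporter HepG2 system, 24 h treatment; mRNA induction read by fluorescence after RT-PCR and CE; DMSO negative control, bidirectional curve fitting.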

[20] = ATG_PPRE_CIS: Attagene CIS-FACTORIAL HepG2 Assay for human Peroxisome Proliferator-activated Response Element (PPRE) (AID 2282958); details: HepG2 PPRE cis-element reporter, Attagene transcription factor profiling; actives raise or lower the signal
In short: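 Endogenous PPRE-driven transcription is measured in HepG2 cells carrying transfected multi-reporter constructs. Reporter transcripts are quantified by RT-PCR, HpaI digestion and capillary electrophoresis 24 h after dosing. DMSO baseline, bidirectional fit.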

Chain of Signal transducer and activator of transcription 3 (Homo sapiens) (P40763 whole entry, looked up): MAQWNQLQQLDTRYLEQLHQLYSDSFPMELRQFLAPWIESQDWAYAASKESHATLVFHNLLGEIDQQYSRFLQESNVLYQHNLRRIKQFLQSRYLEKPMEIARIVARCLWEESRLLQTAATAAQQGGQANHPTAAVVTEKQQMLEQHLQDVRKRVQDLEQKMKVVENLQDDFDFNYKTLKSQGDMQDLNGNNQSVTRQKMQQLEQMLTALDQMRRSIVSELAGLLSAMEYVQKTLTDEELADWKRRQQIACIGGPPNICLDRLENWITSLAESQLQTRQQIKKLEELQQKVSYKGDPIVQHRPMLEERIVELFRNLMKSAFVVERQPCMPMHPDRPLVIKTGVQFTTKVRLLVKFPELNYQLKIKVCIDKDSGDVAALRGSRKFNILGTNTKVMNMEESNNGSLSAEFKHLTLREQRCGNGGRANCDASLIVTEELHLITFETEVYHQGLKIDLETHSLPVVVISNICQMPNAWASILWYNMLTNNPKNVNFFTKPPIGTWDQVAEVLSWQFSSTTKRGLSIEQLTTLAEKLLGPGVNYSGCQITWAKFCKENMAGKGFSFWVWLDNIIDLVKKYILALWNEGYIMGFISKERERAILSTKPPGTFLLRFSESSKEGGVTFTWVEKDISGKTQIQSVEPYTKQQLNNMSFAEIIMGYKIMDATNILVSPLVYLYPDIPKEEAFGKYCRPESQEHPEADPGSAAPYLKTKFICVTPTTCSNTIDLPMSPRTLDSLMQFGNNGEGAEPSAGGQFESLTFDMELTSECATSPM
Chain of Paired box protein Pax-6 (Homo sapiens) (P26367 whole entry, looked up): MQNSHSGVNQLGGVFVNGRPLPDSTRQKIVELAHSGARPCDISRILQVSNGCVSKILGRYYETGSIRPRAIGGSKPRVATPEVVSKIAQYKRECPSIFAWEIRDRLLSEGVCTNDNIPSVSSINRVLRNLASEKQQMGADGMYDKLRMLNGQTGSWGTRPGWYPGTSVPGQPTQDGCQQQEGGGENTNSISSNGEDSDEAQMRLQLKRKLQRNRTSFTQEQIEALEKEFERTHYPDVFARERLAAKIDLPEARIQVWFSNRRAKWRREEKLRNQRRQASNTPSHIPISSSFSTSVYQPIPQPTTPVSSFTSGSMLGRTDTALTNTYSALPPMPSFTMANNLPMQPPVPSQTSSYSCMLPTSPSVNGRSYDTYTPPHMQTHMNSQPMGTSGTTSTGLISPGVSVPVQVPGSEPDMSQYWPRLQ
Chain of Hepatocyte nuclear factor 6 (Homo sapiens) (Q9UBC0 whole entry, looked up): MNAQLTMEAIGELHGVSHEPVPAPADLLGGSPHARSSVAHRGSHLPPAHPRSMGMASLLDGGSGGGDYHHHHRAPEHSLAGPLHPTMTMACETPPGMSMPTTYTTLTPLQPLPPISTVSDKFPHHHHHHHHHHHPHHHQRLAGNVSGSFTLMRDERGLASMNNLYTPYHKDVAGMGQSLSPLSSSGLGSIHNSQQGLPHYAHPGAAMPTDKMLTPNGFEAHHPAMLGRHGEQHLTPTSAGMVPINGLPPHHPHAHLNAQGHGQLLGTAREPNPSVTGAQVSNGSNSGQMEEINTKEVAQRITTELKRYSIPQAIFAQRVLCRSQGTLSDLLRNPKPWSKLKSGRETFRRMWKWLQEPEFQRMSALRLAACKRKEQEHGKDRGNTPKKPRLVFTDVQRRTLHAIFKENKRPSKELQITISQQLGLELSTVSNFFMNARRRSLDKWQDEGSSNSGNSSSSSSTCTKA
Chain of Hypoxia-inducible factor 1-alpha (Homo sapiens) (Q16665 whole entry, looked up): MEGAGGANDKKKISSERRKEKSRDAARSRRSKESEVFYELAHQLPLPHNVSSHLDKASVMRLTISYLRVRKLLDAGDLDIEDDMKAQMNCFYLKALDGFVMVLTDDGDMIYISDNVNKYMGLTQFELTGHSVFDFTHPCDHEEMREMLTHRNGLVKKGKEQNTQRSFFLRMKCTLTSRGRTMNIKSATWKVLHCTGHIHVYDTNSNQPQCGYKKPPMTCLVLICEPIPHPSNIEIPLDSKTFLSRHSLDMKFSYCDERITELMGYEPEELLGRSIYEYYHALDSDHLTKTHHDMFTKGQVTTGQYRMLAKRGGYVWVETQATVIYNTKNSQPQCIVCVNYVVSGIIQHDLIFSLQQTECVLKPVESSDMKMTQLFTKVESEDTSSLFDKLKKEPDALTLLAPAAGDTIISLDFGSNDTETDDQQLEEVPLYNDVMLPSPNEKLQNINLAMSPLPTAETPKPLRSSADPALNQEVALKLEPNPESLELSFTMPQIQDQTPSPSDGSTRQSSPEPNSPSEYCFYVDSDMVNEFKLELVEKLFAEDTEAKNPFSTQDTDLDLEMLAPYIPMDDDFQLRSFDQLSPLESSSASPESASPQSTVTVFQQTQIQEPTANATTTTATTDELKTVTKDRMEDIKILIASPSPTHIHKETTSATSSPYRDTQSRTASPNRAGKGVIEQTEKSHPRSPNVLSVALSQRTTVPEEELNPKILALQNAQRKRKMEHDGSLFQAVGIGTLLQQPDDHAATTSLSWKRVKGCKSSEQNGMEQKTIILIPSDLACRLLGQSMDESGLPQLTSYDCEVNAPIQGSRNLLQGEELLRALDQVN
Chain of Heat shock factor protein 1 (Homo sapiens) (Q00613 whole entry, looked up): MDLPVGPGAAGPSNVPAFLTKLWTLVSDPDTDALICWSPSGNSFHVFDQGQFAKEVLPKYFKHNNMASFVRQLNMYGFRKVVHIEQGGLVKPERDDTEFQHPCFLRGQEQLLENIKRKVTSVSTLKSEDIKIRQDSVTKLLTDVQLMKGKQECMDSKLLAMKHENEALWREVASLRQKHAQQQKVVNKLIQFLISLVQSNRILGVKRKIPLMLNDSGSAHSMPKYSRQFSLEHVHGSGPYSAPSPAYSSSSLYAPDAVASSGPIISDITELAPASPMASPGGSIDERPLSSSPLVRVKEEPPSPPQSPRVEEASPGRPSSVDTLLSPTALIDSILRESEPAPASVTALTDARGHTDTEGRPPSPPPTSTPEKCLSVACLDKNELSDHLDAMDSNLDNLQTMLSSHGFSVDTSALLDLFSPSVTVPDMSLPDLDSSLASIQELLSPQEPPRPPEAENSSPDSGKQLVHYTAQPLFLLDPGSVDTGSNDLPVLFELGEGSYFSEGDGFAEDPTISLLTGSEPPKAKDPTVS
Chain of Transcription factor Sp1 (Homo sapiens) (P08047 whole entry, looked up): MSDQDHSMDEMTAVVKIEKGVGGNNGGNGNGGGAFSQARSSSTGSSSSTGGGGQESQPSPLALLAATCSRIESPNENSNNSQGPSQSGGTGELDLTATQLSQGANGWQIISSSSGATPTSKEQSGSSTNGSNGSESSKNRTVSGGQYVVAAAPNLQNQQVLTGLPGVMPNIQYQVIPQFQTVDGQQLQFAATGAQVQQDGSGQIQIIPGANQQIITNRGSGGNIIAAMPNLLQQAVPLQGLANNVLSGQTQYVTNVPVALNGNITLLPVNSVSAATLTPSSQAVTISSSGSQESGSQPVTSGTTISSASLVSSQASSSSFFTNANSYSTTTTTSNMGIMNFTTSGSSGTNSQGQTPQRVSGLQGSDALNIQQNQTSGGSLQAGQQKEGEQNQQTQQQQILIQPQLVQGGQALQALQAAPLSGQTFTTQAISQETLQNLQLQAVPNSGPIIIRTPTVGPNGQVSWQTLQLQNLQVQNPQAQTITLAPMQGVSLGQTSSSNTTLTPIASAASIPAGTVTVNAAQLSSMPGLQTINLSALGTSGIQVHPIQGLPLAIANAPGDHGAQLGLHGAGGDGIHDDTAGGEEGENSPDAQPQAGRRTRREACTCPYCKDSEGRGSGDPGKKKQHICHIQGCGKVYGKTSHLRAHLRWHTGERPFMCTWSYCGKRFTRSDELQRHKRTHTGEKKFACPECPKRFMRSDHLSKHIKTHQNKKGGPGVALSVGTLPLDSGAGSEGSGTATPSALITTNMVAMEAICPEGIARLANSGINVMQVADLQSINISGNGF

SMILES: CCCCCCCC(OC)OC
- outcome [1]: inactive
- outcome [2]: inactive
- outcome [3]: inactive
- outcome [4]: inactive
- outcome [5]: inactive
- outcome [6]: inactive
- outcome [7]: inactive
- outcome [8]: inactive
- outcome [9]: inactive
- outcome [10]: inactive
- outcome [11]: inactive
- outcome [12]: inactive
- outcome [13]: inactive
- outcome [14]: inactive
- outcome [15]: inactive
- outcome [16]: inactive
- outcome [17]: inactive
- outcome [18]: inactive
- outcome [19]: inactive

SMILES: CCCCCc1ccc(O)cc1
- outcome [1]: inactive
- outcome [2]: inactive
- outcome [3]: inactive
- outcome [4]: inactive
- outcome [5]: inactive
- AC50 [6]: 33.4 µM (active)
- outcome [7]: inactive
- outcome [8]: inactive
- outcome [9]: inactive
- AC50 [10]: 33.4 µM (active)
- outcome [20]: inactive
- outcome [11]: inactive
- outcome [12]: inactive
- outcome [14]: inactive
- outcome [15]: inactive
- outcome [16]: inactive
- outcome [17]: inactive
- outcome [18]: inactive
- outcome [19]: inactive

SMILES: OCC(F)(F)C(F)(F)C(F)(F)C(F)(F)C(F)(F)C(F)(F)C(F)(F)C(F)(F)C(F)(F)C(F)(F)C(F)(F)F
- outcome [1]: inactive
- outcome [2]: inactive
- outcome [3]: inactive
- outcome [4]: inactive
- outcome [5]: inactive
- outcome [6]: inactive
- outcome [7]: inactive
- outcome [8]: inactive
- outcome [9]: inactive
- outcome [10]: inactive
- outcome [11]: inactive
- outcome [12]: inactive
- outcome [13]: inactive
- outcome [14]: inactive
- outcome [15]: inactive
- outcome [16]: inactive
- outcome [17]: inactive
- outcome [18]: inactive
- outcome [19]: inactive

SMILES: O=C(F)C(F)(F)C(F)(F)C(F)(F)C(F)F
- outcome [1]: inactive
- outcome [2]: inactive
- outcome [3]: inactive
- outcome [4]: inactive
- outcome [5]: inactive
- outcome [6]: inactive
- outcome [7]: inactive
- outcome [8]: inactive
- outcome [9]: inactive
- outcome [10]: inactive
- outcome [11]: inactive
- outcome [12]: inactive
- outcome [13]: inactive
- outcome [14]: inactive
- outcome [15]: inactive
- outcome [16]: inactive
- outcome [17]: inactive
- outcome [18]: inactive
- outcome [19]: inactive

SMILES: O=CC(F)(F)C(F)(F)C(F)(F)C(F)F
- outcome [1]: inactive
- outcome [2]: inactive
- outcome [3]: inactive
- outcome [4]: inactive
- outcome [5]: inactive
- outcome [6]: inactive
- outcome [7]: inactive
- outcome [8]: inactive
- outcome [9]: inactive
- outcome [10]: inactive
- outcome [20]: inactive
- outcome [11]: inactive
- outcome [13]: inactive
- outcome [14]: inactive
- outcome [15]: inactive
- outcome [16]: inactive
- outcome [17]: inactive
- outcome [18]: inactive
- outcome [19]: inactive

SMILES: CCO[Si](C)(C)OCC
- outcome [1]: inactive
- outcome [2]: inactive
- outcome [3]: inactive
- outcome [4]: inactive
- outcome [5]: inactive
- outcome [6]: inactive
- outcome [7]: inactive
- outcome [8]: inactive
- outcome [9]: inactive
- outcome [10]: inactive
- outcome [11]: inactive
- outcome [12]: inactive
- outcome [13]: inactive
- outcome [14]: inactive
- outcome [15]: inactive
- outcome [16]: inactive
- outcome [17]: inactive
- outcome [18]: inactive
- outcome [19]: inactive

SMILES: CCOC(C)=O
- outcome [1]: inactive
- outcome [2]: inactive
- outcome [3]: inactive
- outcome [4]: inactive
- outcome [5]: inactive
- outcome [6]: inactive
- outcome [7]: inactive
- outcome [8]: inactive
- outcome [9]: inactive
- outcome [10]: inactive
- outcome [11]: inactive
- outcome [12]: inactive
- outcome [13]: inactive
- outcome [14]: inactive
- outcome [15]: inactive
- outcome [16]: inactive
- outcome [17]: inactive
- outcome [18]: inactive
- outcome [19]: inactive
